# Reference: PubChem BioAssay AID1008 (NMMLSC, 2008)
# The campaign covered roughly 190,000 compounds. About 240 (0.13%) were called active. The list comes from a sample in which actives are over-represented; it also holds similar structures and randomly drawn compounds. A number with no mark means an inactive call. No stated cut-off is given here; in the data, active means inhibition above about 40%.
# Target: Bcl-2-related protein A1 (Homo sapiens) (UniProt Q16548)
# Experiment: inhibitors of Bim binding to Bfl-1, primary screen, biochemical, multiplexed, bead-based flow cytometry (AID 1008);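 further: 0% = wells without compound plus tracer and 100% = blocker peptide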
# Details: Bim-Bfl-1 binding inhibition, at 10 µM, stronger effect = higher value
# Bcl-2-related protein A1 (Homo sapiens), sequence (Q16548 whole entry, looked up): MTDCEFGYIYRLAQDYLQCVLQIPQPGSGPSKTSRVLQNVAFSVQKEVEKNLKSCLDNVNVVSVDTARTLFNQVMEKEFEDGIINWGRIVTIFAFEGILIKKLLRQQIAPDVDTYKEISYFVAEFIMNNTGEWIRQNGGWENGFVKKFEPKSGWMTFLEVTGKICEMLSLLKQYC
row,SMILES,inhibition
1,O=S(=O)(c1ccc(-c2ccccc2)cc1)N1CCCC1,-7%
2,CCN(CC)CCCNC(=O)c1ccc2c(=O)n(Cc3ccc4c(c3)OCO4)c(=S)[nH]c2c1,-5%
3,CCN(CCn1cccn1)Cc1nc(-c2ccc(C(=O)OC)cc2)no1,-5%
4,CSCC(NS(=O)(=O)c1ccc(C)cc1)C(=O)O (stereo not given),-9%
5,C=CCN(CC=C)C(=O)COC(=O)c1n[nH]c2ccccc12,-7%
6,Cc1ccccc1NC(=O)CN1C(=O)N/C(=C\c2cccn2-c2cccc(C(=O)O)c2)C1=O,-3%
7,Nc1nc(-c2sc3nc4c(cc3c2N)CCCC4)nc(N2CCOCC2)n1,-5%
8,Cn1c(=O)c2c(ncn2CC(=O)N/N=C/c2cn[nH]c2-c2ccc(F)cc2)n(C)c1=O,-3%
9,COc1ccc(-c2ccc(CCC(=O)O)n2-c2ccc(O)cc2)cc1,5%
10,Fc1ccc(COc2cccc(-c3n[nH]c(=S)o3)c2)cc1,5%
11,CN(C)/N=C/c1cc(Cl)cc([N+](=O)[O-])c1O,0%
12,O=C(CCN1CCCCC1)N=Nc1c(O)[nH]c2ccccc12,0%
13,Nc1nc(SCc2ccc([N+](=O)[O-])cc2)c2ncn(C3OC(CO)C(O)C3O)c2n1 (stereo not given),-10%
14,CN(c1ccc(C(=O)NCc2ccccn2)cc1)S(C)(=O)=O,-18%
15,CCOC(=O)c1ccccc1NC(=O)CSc1nc2ccccc2c(=O)[nH]1,-3%
16,CC(=O)Nc1cccc(/C(C)=N/NC(=O)c2c(-c3ccccc3Cl)noc2C)c1,0%
17,CN(C)S(=O)(=O)N1CCN(c2ccc([N+](=O)[O-])cc2)CC1,0%
18,CC1(C)CC(=O)c2ccc(O)cc2O1,-4%
19,CCOC(=O)CSC1=N/C(=C/c2ccc(-n3cncn3)cc2)C(=O)N1C(C)=O,-5%
20,CCOC(=O)c1cc2c(nc1NC(=S)Nc1ccccc1)CC(C)(CC)OC2 (stereo not given),-11%

row,SMILES,inhibition
1,COC(c1ccccc1)c1nnc(CCC(=O)N2CCN(CCOc3ccccc3)CC2)o1 (stereo not given),-5%
2,CO/N=C/CC(=O)c1ccc(OC)cc1,-2%
3,C/C(=N\NC(=O)c1cc2c(s1)CCC(C)C2)c1cccnc1 (stereo not given),0%
4,CN(C)C(=O)CSc1n[nH]c(-c2ccco2)n1,2%
5,CCCCN=C1C([N+](=O)[O-])=CC=C2C1=NC1(CCCCC1)N2O,0%
6,CCc1ccccc1NC(=O)CN(c1ccc(OC)cc1OC)S(=O)(=O)c1ccccc1[N+](=O)[O-],-12%
7,O=C(O)CC(Cc1ccccc1)C(=O)Nc1ccc([N+](=O)[O-])cc1 (stereo not given),-14%
8,COc1cccc(NC(=O)Cn2c3ccccc3c3nc4n(c(=O)c32)CCS4)c1,2%
9,CN1CCN(NC(=O)c2ccc(S(=O)(=O)N3CCCCCC3)cc2)CC1,-2%
10,COc1cc(OC)cc(-c2nnc(N(C)C(=O)c3ccncc3)s2)c1,-10%
11,O=c1[nH]c2ccccc2n2c(-c3ccccc3)nnc12,54% (active)
12,CCOC(=O)Cc1csc(NC(=O)COc2ccc3c(C)cc(=O)oc3c2)n1,-4%
13,CCN(C(=O)CN1CCN(Cc2ccccc2)CC1)c1c(N)n(Cc2ccccc2)c(=O)[nH]c1=O,-3%
14,COc1ccc(N(C)S(=O)(=O)c2cccc3nsnc23)cc1,-6%
15,O=C(CCN1C(=O)c2ccncc2C1=O)Nc1cc(F)ccc1F,-8%
16,COc1ccc(NC(=O)Nc2ccc3nc(C)c(C)nc3c2)cc1,-2%
17,Cc1csc(Nc2ccc(Cl)cc2)[n+]1-c1ccc(Cl)cc1,5%
18,CCOC(=O)N1CCC(NC(=O)C(NS(=O)(=O)c2ccc3c(c2)CCN3C(=O)CC)C(C)C)CC1 (stereo not given),-4%
19,CC(/C=N/NC(=O)c1ccncc1)=C\c1ccco1,-1%
20,O=C1N/C(=C/c2cccn2-c2ccccc2)C(=O)N1c1cccc(Cl)c1,-2%

row,SMILES,inhibition
1,CCC(=O)c1ccc(OCC(O)Cn2nc(C)c(C(C)=O)c2C)cc1 (stereo not given),0%
2,CCCCCN(C(=O)NC(=O)Nc1cccc(C)c1C)S(C)(=O)=O,-7%
3,O=C(/C=C/c1ccc(Cl)cc1)Nc1ccc(Br)cn1,-6%
4,CCO[C@H]1OC(C(=O)N2CCCCCCC2)=C[C@@H](c2ccc(C(F)(F)F)cc2)[C@@H]1CCCO,-7%
5,CN(C(=O)c1c(Cl)cnn1C)C12CC3CC(CC(C3)C1)C2,21%
6,Cc1ccc(SCCC(=O)NCc2ccccn2)cc1,4%
7,O=C(c1cc(=O)c2ccccc2o1)N1CCN(c2ccccc2)CC1,0%
8,CC(OC(=O)c1ccccc1OCc1ccc(Cl)cc1)C(N)=O (stereo not given),-4%
9,CN(c1ccc2nc3ccccc3c(=O)n2n1)C1CCCCC1,-3%
10,CN1CCN(c2nc(Nc3ccc(O)cc3)nc3ccccc23)CC1,-5%
11,CCCCNS(=O)(=O)c1ccc2nc(SCC(=O)Nc3cc(C)cc(C)c3)[nH]c2c1,-1%
12,CC(=O)c1ccc(N2CCN(C(=O)c3ccc4nc[nH]c4c3)CC2)cc1,0%
13,CCOC(=O)C1(CC2CCCCO2)CCN(Cc2nc(-c3cccs3)oc2C)CC1 (stereo not given),-5%
14,Cc1cccc(C2c3[nH]c4ccccc4c3CCN2C(=O)c2cc(-c3cccn3C)n[nH]2)n1 (stereo not given),-4%
15,Cc1cccc2cc(CN(C(=O)c3cccs3)c3ccccc3)c(=O)[nH]c12,-5%
16,O=C(CC1SC(=Nc2ccccc2)N(Cc2ccccn2)C1=O)Nc1cccc(Cl)c1 (stereo not given),11%
17,OCCC1CN(Cc2ccc3nsnc3c2)CCN1C1CCCC1 (stereo not given),-8%
18,COc1ccc(N2C(=O)C(CC(=O)Nc3ccc(F)cc3)N(CCc3cccs3)C2=O)cc1 (stereo not given),-3%
19,CSCc1cc(N2CCOCC2)nc(SCc2ccc(Cl)cc2Cl)n1,-15%
20,O=[N+]([O-])c1c(NCCO)cc(Sc2nc3ccccc3s2)c2nonc12,56% (active)
